Screening data deposited in PubChem by National Center for Advancing Translational Sciences (NCATS).
HttQ103 aggreg: qHTS Multiplex Assay to Identify Dual Action Probes in a Cell Model of Huntington: Aggregate Formation (GFP); PC12 HttQ103-GFP aggregates, Acumen cytometry, 40 h; Potency, µM (top dose mostly 46.1 µM), for inactives: at the highest dose activity change, negative = inhibition, hits mostly inhibitors; 220,000 compounds, 1.1% hits; note: potency is the fitted concentration of half-maximal effect; % is set by controls: 0 for no effect and ±100 for the full control effect; nearly all actives have a fitted effect of over 60% in size
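PC12 cells with ecdysone-inducible HTT exon1 Q103-GFP, induced by 100 nM tebufenozide, given compounds in a concentration series. GFP aggregates (1–25 um, 6 SD above background) counted in lysates by laser-scanning cytometry, 488 nm excitation.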
HTT ATP protect: qHTS Multiplex Assay to Identify Dual Action Probes in a Cell Model of Huntington: Cytoprotection (ATP) | Potency, µM (doses to about 56.4 µM), without a hit: cytoprotection (ATP increase), most hits filed as activators | PC12 HTT-Q103 induced, cytoprotection, ATP luminescence, 40 h | 230,000 compounds, 0.14% hits; note: potency is the fitted concentration of half-maximal effect; % of control where 0% means no effect; nearly all actives have a fitted effect of over 45% in size
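Quantitative HTS on tebufenozide-induced (100 nM) PC12 cells expressing HTTQ103 exon 1–GFP; compounds tested as a concentration series; survival measured via cellular ATP.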
TRb-SRC2 inh: qHTS for Inhibitors of the Interaction of Thyroid Hormone Receptor and Steroid Receptor Coregulator 2 | Thyroid hormone receptor beta (Homo sapiens), P10828 | TRbeta-SRC2 peptide binding, fluorescence polarization; receptor liganded with 1 µM T3 | Potency, µM (doses to about 106 µM), without a hit: at the top dose activity change, negative = inhibition, most hits filed as inhibitors | 280,000 compounds, 0.065% hits;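 note: potency is the fitted concentration of half-maximal effect; plate controls were bound peptide for no effect and peptide without receptor for full effect; nearly all actives have a fitted effect of over 50% in size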
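Human TRb ligand-binding domain (0.6 uM) is mixed with 20 nM Texas Red SRC2 peptide and 1 uM T3; after compound addition and 5 hr at ambient temperature, polarization is measured and normalized to unbound and bound controls.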
JMJD2E inh: qHTS Assay for Inhibitors of Human Jumonji Domain Containing 2E (JMJD2E). Lysine-specific demethylase 4E (Homo sapiens), B2RXH2. JMJD2E catalytic domain, FDH-coupled NADH fluorescence (FDH is formaldehyde dehydrogenase). Potency, µM (titrated, usually from 57.1 µM), for the others: at the top dose activity change, negative = inhibition, most hits filed as inhibitors. 230,000 compounds, 1.6% hits; active = well fitted inhibition curve with a large enough effect, not every such curve was filed as active; inconclusive = small, poorly fitted or top-dose-only effect, or another doubt; inactive = no such curve, though single readings can be large or run the other way;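 note: potency is the fitted concentration of half-maximal effect; 0% = wells with enzyme and -100% = buffer wells without enzyme; nearly all actives have a fitted effect of over 50% in size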
Target sequence (B2RXH2 1-337 limits assumed): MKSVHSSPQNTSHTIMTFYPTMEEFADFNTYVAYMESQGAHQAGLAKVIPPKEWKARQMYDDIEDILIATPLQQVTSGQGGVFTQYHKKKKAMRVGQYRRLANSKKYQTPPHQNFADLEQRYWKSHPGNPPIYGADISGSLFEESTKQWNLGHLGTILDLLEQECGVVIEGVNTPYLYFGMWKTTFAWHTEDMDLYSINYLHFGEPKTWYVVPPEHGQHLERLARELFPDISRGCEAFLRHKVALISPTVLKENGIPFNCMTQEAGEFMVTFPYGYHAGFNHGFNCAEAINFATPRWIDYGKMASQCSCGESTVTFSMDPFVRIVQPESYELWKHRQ
TexasRed fluor: Total Fluorescence Counterscreen for Inhibitors of the Interaction of Thyroid Hormone Receptor and Steroid Receptor Coregulator 2 | TRb/SRC2 Texas Red total fluorescence interference | Potency, µM (titrated, usually from 106 µM), inactives show at the top dose fluorescence change, negative = quenching | 280,000 compounds, 0.29% hits; active = well fitted curve in either direction with a large enough effect; inconclusive = small, poorly fitted or top-dose-only effect; note: potency is the fitted concentration of half-maximal effect; % is set by controls: 0 for no effect and ±100 for the full control effect
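Human TRβ ligand-binding domain (0.6 uM) and Texas Red SRC2 peptide (20 nM) in Tris buffer with 1 uM T3 and 5% DMSO were incubated with pinned compound for 5 hr at ambient temperature. Total fluorescence was computed as S + 2P (555/632 nm).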
Coupling enz: qHTS Assay for Inhibitors of Fructose-1,6-bisphosphate Aldolase from Giardia Lamblia: Coupling assay counterscreen. coupling enzyme system counterscreen, AmpLite Red fluorescence. activity change, negative = inhibition, % at 58.2 µM, hits read low. 290,000 compounds, 0.67% hits; in the data active = activity change below about -30%; note: % is set by controls: 0 for no effect and ±100 for the full control effect
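Final compound at 57.5 uM, incubated 10 min at RT with coupling enzyme reagent (glyceraldehyde-3-phosphate), then 20 min with substrate and AmpLite Red detection. Fluorescence read at 525/598 nm; tests interference with the coupling assay, not aldolase inhibition.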
Active calls of the source: *; ! = not active in a repeat; [ ] = another dose, or the depositor's remark. This is a sample that favours compounds with a hit; in the whole collection about 2% have one here. Unless noted, calls come from the whole dose curve; as a rule, active = well fitted curve in the direction sought with a large enough effect; inconclusive = small, poorly fitted or top-dose-only effect, or another doubt; inactive = no such curve, though single readings can be large; an effect the other way counts as inactive or inconclusive.

Results for CCN(C(=O)CSc1nc2ccccc2n1Cc1ccc(C(=O)OC)cc1)c1ccccc1 ?
TRb-SRC2 inh: -2%; TexasRed fluor: -1%

What do the screens show for `O=C(COc1ccc([N+](=O)[O-])cc1)Nc1ccc(C(=O)NCc2cccnc2)cc1`?
HttQ103 aggreg: 3.5µM*; HTT ATP protect: -152%; TRb-SRC2 inh: 3%; JMJD2E inh: 5%; TexasRed fluor: -9%; Coupling enz: -1

Results for Cc1[nH][nH]c(=O)c1C(c1ccc(-c2ccc(Cl)c(Cl)c2)o1)c1c(C)[nH][nH]c1=O ?
HttQ103 aggreg: -18%; HTT ATP protect: -46%; TRb-SRC2 inh: 14µM*; JMJD2E inh: 15%; TexasRed fluor: -3%; Coupling enz: -45*

How did c1ccc(-c2nnc(-c3ccccn3)nc2NC2CCCCC2)cc1 do in these assays?
HttQ103 aggreg: 3.5µM*; HTT ATP protect: -38%[10 µM]; TRb-SRC2 inh: -3%; JMJD2E inh: inconclusive; TexasRed fluor: -8%; Coupling enz: 1

Results for CCc1c(C)nc2ncnn2c1NCCc1ccccc1 ?
HttQ103 aggreg: 10µM*; HTT ATP protect: -37%; TRb-SRC2 inh: -10%; JMJD2E inh: -2%; TexasRed fluor: 0%; Coupling enz: 2

Results for Cc1ccnc(NC(c2ccccc2O)c2oc(CO)cc(=O)c2O)c1 (centres undefined) ?
HttQ103 aggreg: -17%; HTT ATP protect: -22%; TRb-SRC2 inh: 7%; JMJD2E inh: inconclusive; TexasRed fluor: 0%; Coupling enz: -33*

How did Cc1[nH]c2ccccc2c1/C=N/n1cnnc1 do in these assays?
HttQ103 aggreg: -6%; HTT ATP protect: -14%[10 µM]; TRb-SRC2 inh: -10%; JMJD2E inh: 1%; TexasRed fluor: -4%; Coupling enz: -1

Results for O=C(O)c1cccc(NS(=O)(=O)c2ccc(C3CCCCC3)cc2)c1 ?
TRb-SRC2 inh: -1%; JMJD2E inh: 6%; TexasRed fluor: -4%; Coupling enz: 13

Results for Cc1ccc(O)c(/C=N/NC(=O)c2[nH]ncc2Br)c1 ?
HttQ103 aggreg: inconclusive; HTT ATP protect: -2%[10 µM]; TRb-SRC2 inh: 8%; JMJD2E inh: 3.2µM*; TexasRed fluor: -1%; Coupling enz: 1

What do the screens show for `N#CCSc1nc(Nc2ccc3c(c2)OCO3)c2ccccc2n1`?
HttQ103 aggreg: 25µM*; HTT ATP protect: -36%; TRb-SRC2 inh: 6%; JMJD2E inh: -3%; TexasRed fluor: -4%; Coupling enz: 0

What do the screens show for `COC(=O)c1c(-c2cccs2)csc1NC(=O)c1cccc(Cl)c1`?
TRb-SRC2 inh: inconclusive; TexasRed fluor: 1122µM*[quencher]

How did Cc1cc(C)c(NC(=O)c2cc(C)nc3c2c(C)nn3-c2cccc(F)c2)c(C)c1 do in these assays?
TRb-SRC2 inh: 1%; TexasRed fluor: 4%

How did NS(=O)(=O)c1ccc(N=Nc2ccc(=O)[nH]c2O)cc1 do in these assays?
HttQ103 aggreg: 5%[9.22 µM]; HTT ATP protect: 6%[10 µM]; TRb-SRC2 inh: 5%; JMJD2E inh: -7%; TexasRed fluor: -4%; Coupling enz: -32*

How did O=C(Nc1ccccc1O)c1ccccc1O do in these assays?
HttQ103 aggreg: inconclusive; HTT ATP protect: -38%; TRb-SRC2 inh: -15%; JMJD2E inh: -26%; TexasRed fluor: -1%; Coupling enz: 0

Results for O=S(=O)(NCc1nc2cccnc2n1Cc1ccccc1)c1ccc2c(c1)CCCC2 ?
TRb-SRC2 inh: -9%; TexasRed fluor: 0%

How did COc1cc(OC)cc(C(=O)c2c(C)c(C#N)c3ccccn23)c1 do in these assays?
Coupling enz: 0

How did CC(C)Oc1ccc(CNC(=O)c2ccc(Cn3c(=O)c4cccn4c4cccnc43)cc2)cc1 do in these assays?
TRb-SRC2 inh: 8%; TexasRed fluor: -2%

How did CC(=O)N/N=C/c1cc(C(C)(C)C)cc(/C=N/NC(C)=O)c1O do in these assays?
HttQ103 aggreg: 10%[9.22 µM]; HTT ATP protect: inconclusive; TRb-SRC2 inh: -5%; JMJD2E inh: 22µM*; TexasRed fluor: -2%; Coupling enz: -2

How did C[n+]1c(/C=C/c2ccc3c(c2)OCO3)ccc2ccccc21 do in these assays?
HttQ103 aggreg: -6%; HTT ATP protect: -30%; TRb-SRC2 inh: 3%; JMJD2E inh: inconclusive; TexasRed fluor: -1%; Coupling enz: 1

What do the screens show for `CCN(CC)S(=O)(=O)c1ccc2c(c1)N(CC(=O)N1CCN(c3ccc(OC)cc3)CC1)C(=O)CO2`?
TRb-SRC2 inh: -6%; TexasRed fluor: -1%

What do the screens show for `Cc1ccc(NC2=C(NCCO)C(=O)c3ccccc3C2=O)cc1`?
HttQ103 aggreg: -16%; HTT ATP protect: 3%[10 µM]; TRb-SRC2 inh: -8%; JMJD2E inh: inconclusive; TexasRed fluor: 1%; Coupling enz: -48*

How did c1cnc2c(c1)ccc1cccnc12 do in these assays?
HttQ103 aggreg: 7.9µM*; HTT ATP protect: 0%[10 µM]; TRb-SRC2 inh: 3%; JMJD2E inh: 25µM*; TexasRed fluor: -3%; Coupling enz: -66*!

Results for Cc1ccccc1C1CC(=O)Oc2cc(O)ccc21 (centres undefined) ?
HTT ATP protect: -39%[96.6 µM]; TRb-SRC2 inh: inconclusive; TexasRed fluor: 100µM*[fluorescent]; Coupling enz: -3

Results for O=c1c2ccccc2nc2n1C(CSCc1ccc(Cl)cc1)CS2 (centres undefined) ?
HttQ103 aggreg: 11µM*; HTT ATP protect: -2%[10 µM]; TRb-SRC2 inh: -2%; JMJD2E inh: 9%; TexasRed fluor: 0%; Coupling enz: -4

How did CO[C@H]1COC(=O)C/C=C\[C@@H](C)[C@H](OC)COC(=O)CCC[C@@H]1C do in these assays?
HTT ATP protect: 18%[10 µM]; TRb-SRC2 inh: 2%[11.2 µM]; TexasRed fluor: 1%[11.2 µM]; Coupling enz: 2

What do the screens show for `CC(=O)N/C(=C/c1ccc2c(c1)OCO2)C(=O)NCC(=O)O`?
HttQ103 aggreg: 3.2µM*; TRb-SRC2 inh: -4%; JMJD2E inh: inconclusive; TexasRed fluor: -1%; Coupling enz: 1
